We go through 13 compounds from PubChem BioAssay (NCI).

Among the test systems are NCI-H23 lung; NCI-H226 lung; NCI-H322M lung; HOP-62 NSCLC; NCI-H460 lung; HOP-92 NSCLC; NCI-H522 lung; A549/ATCC NSCLC; 786-0 renal; COLO 205 colon.
What all share (experiment): NCI-60 one-dose screen, 48 h (100 = growth as untreated, 0 = no growth, -100 = all killed)
Conditions in all cases: 10 µM unless noted

Several values for one entry are separate records, joined by “and”; a condition that tells them apart may be missing. Identical values can stand only once. About 83,000 compounds went through this panel and 20% of them were active in at least one assay; those are over-represented in the sample as a whole.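 Percent growth is the endpoint: 0 to 100 indicates growth inhibition (40 means 60% inhibition), 0 means no net growth, and negative values indicate cell death.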 Activity calls are given as the source filed them. How the source made its calls: active means growth percent below 10; inactive means the rest.

With `CN(C)C(=O)SC1=C(c2c(Cl)cccc2Cl)C(=O)c2ccccc21`, the growth with NCI-H23 lung was 70.6% (inactive); in the assay with NCI-H226 lung, 111% (inactive); in the assay on NCI-H322M lung, 98.3% (inactive); in the assay with HOP-62 NSCLC, 92.2% (inactive); in the assay on NCI-H460 lung, 98.7% (inactive); in the assay with HOP-92 NSCLC, 3.58% (active). Moreover, the growth was -74.3% (active) in the assay on NCI-H522 lung, 110% (inactive) in the assay with A549/ATCC NSCLC, 71.5% (inactive) in the assay on 786-0 renal and -81.8% (active) with COLO 205 colon.

Consider `O=C1c2ccccc2C(=O)N1c1ccccc1`, for which the growth was 106% (inactive) with NCI-H23 lung; 101% (inactive) in the assay with NCI-H226 lung; 99.1% (inactive) in the assay on NCI-H322M lung; 96.9% (inactive) in the assay on HOP-62 NSCLC; 104% (inactive) in the assay with NCI-H460 lung; 104% (inactive) in the assay with HOP-92 NSCLC. Moreover, the growth in the assay on NCI-H522 lung was 90.9% (inactive); with A549/ATCC NSCLC, 90.7% (inactive); with 786-0 renal it was 105% (inactive); in the assay with COLO 205 colon, 106% (inactive).

As for `C[N+](C)=c1ccc2nc3c(cc(NCCCNc4cc5oc6cc(=[N+](C)C)ccc-6nc5c5ccccc45)c4ccccc43)oc-2c1`, the growth in the assay on NCI-H23 lung is -56.1% (active); in the assay with NCI-H226 lung, 73.2% (inactive); in the assay on NCI-H322M lung, 25.3% (inactive); with HOP-62 NSCLC, 44.4% (inactive); in the assay on NCI-H460 lung, -56.2% (active); with HOP-92 NSCLC, 59% (inactive). The growth with NCI-H522 lung is 32% (inactive); in the assay on A549/ATCC NSCLC, 20.5% (inactive); with 786-0 renal it was -68.5% (active); in the assay with COLO 205 colon it was -64.9% (active).

For the compound `CCCCCCC(C)c1ccccc1O` (stereo not given) (tested in a mixture with another compound), the growth in the assay on NCI-H23 lung was 90.2% (inactive); with NCI-H226 lung, 109% (inactive); with NCI-H322M lung, 117% (inactive); with HOP-62 NSCLC it was 99% (inactive); with NCI-H460 lung it was 101% (inactive); in the assay with HOP-92 NSCLC, 69.1% (inactive). Moreover, the growth in the assay on NCI-H522 lung is 105% (inactive); with A549/ATCC NSCLC, 100% (inactive); in the assay with COLO 205 colon it was 108% (inactive).

On to `COc1cc(/C=C/C(C)=O)ccc1O`, for which the growth is 96.6% (inactive) and 94.1% (inactive) in the assay on NCI-H23 lung; 95.3% (inactive) and 111% (inactive) with NCI-H226 lung; 88.4% (inactive) and 115% (inactive) with NCI-H322M lung; 94.2% (inactive) and 111% (inactive) with HOP-62 NSCLC; 102% (inactive) and 110% (inactive) in the assay on NCI-H460 lung; 73.3% (inactive) in the assay with HOP-92 NSCLC. The growth is 98.1% (inactive) and 100% (inactive) in the assay with A549/ATCC NSCLC; 121% (inactive) and 114% (inactive) in the assay on 786-0 renal; 97.5% (inactive) and 120% (inactive) in the assay on COLO 205 colon.

Take `O=C(/C=C/C=C/c1ccccc1)c1ccco1`: the growth in the assay on NCI-H226 lung was 109% (inactive); with NCI-H322M lung it was 110% (inactive); with HOP-62 NSCLC it was 117% (inactive); in the assay on NCI-H460 lung, 94.7% (inactive); with HOP-92 NSCLC, 96.1% (inactive); with NCI-H522 lung, 38% (inactive). Further, the growth in the assay with A549/ATCC NSCLC was 101% (inactive); in the assay with 786-0 renal, 104% (inactive); in the assay with COLO 205 colon, 103% (inactive).

`Nc1nc(N)c2nc(CNc3ccc(C(=O)NC(CCC(=O)O)C(=O)O)cc3)cnc2n1` (stereo not given): the growth in the assay on NCI-H226 lung was 60.5% (inactive) and 52% (inactive); with NCI-H322M lung, 51.2% (inactive) and 50.8% (inactive); with HOP-62 NSCLC, 39.1% (inactive) and 11.7% (inactive); in the assay with NCI-H460 lung, 15.2% (inactive) and 12.2% (inactive); in the assay on HOP-92 NSCLC it was 69.9% (inactive) and 43.7% (inactive); in the assay on NCI-H522 lung, 35% (inactive) and 38.7% (inactive). Besides, the growth is 28.7% (inactive) and 36.9% (inactive) in the assay with A549/ATCC NSCLC; 13.9% (inactive) and 8.47% (active) in the assay on 786-0 renal; 56.1% (inactive) and 32.8% (inactive) in the assay with COLO 205 colon.

For `NC(=S)N/N=C/c1ccc(Cl)s1`, the growth is 97.4% (inactive) with NCI-H226 lung; 101% (inactive) in the assay with NCI-H322M lung; 109% (inactive) in the assay on HOP-62 NSCLC; 101% (inactive) in the assay with NCI-H460 lung; 97.5% (inactive) in the assay with HOP-92 NSCLC; 98.6% (inactive) in the assay on NCI-H522 lung. Moreover, the growth is 106% (inactive) in the assay on A549/ATCC NSCLC, 105% (inactive) with 786-0 renal and 105% (inactive) with COLO 205 colon.

For the compound `COc1ccc(N=N/N=c2\sc3cc(OC)ccc3n2C)cc1`, the growth with NCI-H226 lung is 81.8% (inactive); in the assay on NCI-H322M lung, 83.9% (inactive); in the assay with HOP-62 NSCLC, 86.4% (inactive); in the assay on NCI-H460 lung, 94.9% (inactive); in the assay on HOP-92 NSCLC, 71.2% (inactive); in the assay on NCI-H522 lung, 73.8% (inactive). The growth was 69.8% (inactive) with A549/ATCC NSCLC, 105% (inactive) in the assay on 786-0 renal and 92.2% (inactive) with COLO 205 colon.

Regarding `Cc1cc(C(C)(CC(C)C)c2ccc(O)c(C)c2)ccc1O`, the growth was 93% (inactive) in the assay with NCI-H226 lung; 94.6% (inactive) with NCI-H322M lung; 104% (inactive) in the assay with HOP-62 NSCLC; 104% (inactive) with NCI-H460 lung; 88.3% (inactive) in the assay with HOP-92 NSCLC; 92.6% (inactive) in the assay with NCI-H522 lung. Further, the growth in the assay on A549/ATCC NSCLC was 81.5% (inactive); with 786-0 renal it was 102% (inactive); in the assay with COLO 205 colon, 125% (inactive).

In the case of `COC(=O)[C@@]12OC[C@]34[C@H]([C@@H](O)[C@@H]1O)[C@@]1(C)[C@H](O)C(=O)C=C(C)[C@@H]1C[C@H]3OC(=O)C(OC(C)=O)[C@@H]24` (stereo not given in full), the growth with NCI-H226 lung is -65.4% (active); in the assay with NCI-H322M lung, -28.9% (active); in the assay with HOP-62 NSCLC, -30.7% (active); in the assay on NCI-H460 lung, -43.4% (active); in the assay with HOP-92 NSCLC, -44.2% (active); in the assay on NCI-H522 lung it was -60.1% (active). Moreover, the growth in the assay on A549/ATCC NSCLC was -19.4% (active); with 786-0 renal it was -38.9% (active); in the assay on COLO 205 colon, -64.3% (active).

For the compound `O=[N+]([O-])c1ccc2c(N=Nc3ccc4ccccc4c3O)c(O)cc(S(=O)(=O)O)c2c1`, the growth with NCI-H226 lung was 103% (inactive); in the assay on NCI-H322M lung, 65.1% (inactive); in the assay on HOP-62 NSCLC it was 97.5% (inactive); in the assay with NCI-H460 lung, 102% (inactive); in the assay with HOP-92 NSCLC, 101% (inactive); in the assay on NCI-H522 lung it was 105% (inactive). Further, the figures for the growth with A549/ATCC NSCLC, in the assay on 786-0 renal and in the assay on COLO 205 colon were 103% (inactive), 106% (inactive) and 104% (inactive), respectively.

As to `Cc1ccnc2c1ccc1c(C)ccnc12`, the growth with NCI-H226 lung was 17.4% (inactive); with NCI-H322M lung, 19% (inactive); in the assay with HOP-62 NSCLC it was 6.08% (active); in the assay with NCI-H460 lung, 5.29% (active); with HOP-92 NSCLC it was 44.7% (inactive); in the assay with NCI-H522 lung, 11.8% (inactive). The growth in the assay on A549/ATCC NSCLC was 8.87% (active); in the assay on 786-0 renal, 6.29% (active); in the assay on COLO 205 colon it was 4.27% (active).
